Assay outcomes: PubChem, National Center for Advancing Translational Sciences (NCATS)
Rows were chosen to be rich in hits. Some 6% of all compounds tested hit in one or more screens of this group.
D1 ag = human D1 receptor agonism; HEK293 T-REx D1 cells, calcium flux, agonist mode; AID 504660; P21728; 1% of 360,000 active; activation, % at 2 µM; in the data active = activation above about 30%; note: 0% is about no effect
Target sequence (P21728 whole entry, looked up): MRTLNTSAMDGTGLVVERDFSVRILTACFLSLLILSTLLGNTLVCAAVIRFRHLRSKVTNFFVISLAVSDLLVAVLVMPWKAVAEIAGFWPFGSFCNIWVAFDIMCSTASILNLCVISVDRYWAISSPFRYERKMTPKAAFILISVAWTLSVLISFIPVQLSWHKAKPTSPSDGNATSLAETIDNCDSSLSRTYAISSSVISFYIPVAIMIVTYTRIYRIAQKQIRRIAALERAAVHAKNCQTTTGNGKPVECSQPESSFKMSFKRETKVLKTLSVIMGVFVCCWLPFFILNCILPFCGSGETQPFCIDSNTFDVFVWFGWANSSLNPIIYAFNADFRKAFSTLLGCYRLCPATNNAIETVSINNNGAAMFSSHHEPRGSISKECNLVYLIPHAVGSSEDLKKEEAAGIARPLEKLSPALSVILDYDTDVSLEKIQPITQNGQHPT
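Inducible HEK293 T-REx D1 cells, force-coupled to calcium signalling, were plated at 4000 cells/well with tetracycline and held overnight at 30 C. After no-wash calcium dye loading, compound-evoked calcium rise over 180 s flagged agonists.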
D3 antag = blocks the human D3 dopamine receptor; AID 652054; max response, negative = inhibition, %; D3R cells, DiscoveRx beta-arrestin luminescence, antagonist mode; active compounds read low; 2.5% of 360,000 active; in the data active = max response below about -50%; inconclusive = no clear call, values can overlap the other calls; note: % is set by controls: 0 for no effect and ±100 for the full control effect
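Cells plated overnight at 1500 cells/well, then exposed to library compounds with dopamine controls for 90 minutes at 37 degrees C. DiscoveRx reagent added for 30–60 minutes at room temperature; luminescence read, quantitative HTS format.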
D1 PAM = potentiators of human D1 dopamine receptor; HEK293 TREx D1 cells, calcium flux, dopamine EC20 potentiation; potentiation, % at 10 µM; 0.036% of 360,000 active; in the data active = potentiation above about 30%; note: 0% is about no effect
D1 antagonist = antagonists of human D1 dopamine receptor | 3.2% of 360,000 active | P21728 | activity change, negative = inhibition, % at 10 µM | HEK293 TREx D1 cells, calcium flux, dopamine EC80; active compounds read low; in the data active = activity change below about -30%; note: % is set by controls: 0 for no effect and ±100 for the full control effect
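Inducible Hek293 Trex D1 cells (tetracycline, overnight, 30 C). Calcium dye 30–90 min RT. Antagonist mode: EC80 dopamine added after 180 s compound read.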
D3 ag = activates the human D3 dopamine receptor | D3R DiscoveRx beta-arrestin cells, luminescence, 90 min | 0.58% of 410,000 active | AID 652048 | max activation, % | P35462; in the data active = max activation above about 30%; note: 0% is about no effect
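Agonist-mode cell screen: cells plated at 1500/well and incubated overnight at 37 °C, then exposed to library compounds for 90 min at 37 °C. Detection reagent was added for 30–60 min at room temperature, and luminescence was read.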
* = called active by the depositor; ? = inconclusive; . = no result shown; ! = not active in a repeat.

SMILES	D1 ag	D3 antag	D1 PAM	D1 antagonist	D3 ag
Cc1ccc2c(CN3CC(C)CC(C)C3)cc(=O)oc2c1 (stereo unspecified)	1	-4	-7	-15	-3
CCc1nc(N)nc(N)c1-c1ccc(Cl)c(N=[N+]=[N-])c1	.	12	.	.	-5
CCC(C)N1C(=O)/C(=C/c2c(NCCCOC(C)C)nc3c(C)cccn3c2=O)SC1=S (stereo unspecified)	81*	25	-5	-6	3
COc1ccc2oc(C(=O)OCC(=O)Nc3cc(S(=O)(=O)N4CCOCC4)ccc3OC)c(C)c2c1	4	0	2	6	-9
Cc1[nH]c2ccccc2c1C(=O)C(=O)N1CCN(c2cccc(Cl)c2)CC1	4	14	1	-38*	-2
O=C1c2ccccc2S(=O)(=O)N1CC1CC(c2ccccc2)=NO1 (stereo unspecified)	0	0	-6	-34*	2
CCN(CC)CCNC(=O)c1cc(Cl)c(N)cc1OC	2	-117*	-6	-13	-90
Cc1ccc(/C=C/C(=O)c2c(C)nc3ccccn23)cc1	-1	25	-1	-71*	1
COc1ccc2nc(N(CCN(C)C)C(=O)c3ccc(C(=O)c4ccccc4)cc3)sc2c1	6	-15	-3	6	0
COc1cccc(CN2CCN(C(=O)c3ccco3)CC2)c1	1	-25	2	-3	37*
COc1ccc(S(=O)(=O)NC2CC(=O)N(c3ccc(C)c(C)c3)C2)cc1C (stereo unspecified)	15	-7	-1	15	-8
Cc1ccc(NC(=S)NNC(=O)c2nn(C)cc2Cl)cc1	1	-54*	-3	-10	-2
O=C(Nc1ccccc1-c1ccccc1)NC1CC2CCCC(C1)N2Cc1ccc(F)cc1 (stereo unspecified)	16	-101*	-6	-1	-8
CCN1C(=NCC(C)C)N[C@@H](c2cccc(F)c2)C(C(=O)OC)=C1C	6	-7	-2	-33*!	0
CC1(C(=O)O)CCC(C(=O)Nc2ccccc2O)C1(C)C (stereo unspecified)	0	-10	-1	-8	-5
CNS(=O)(=O)c1ccc(Oc2ccc(S(=O)(=O)NC)cc2)cc1	8	-3	-6	-44*	-8
COc1cccc(OC)c1OCCCOc1c(OC)cccc1OC	4	-4	-2	-13	-2
CC(O)(c1ccccc1)c1nc(-c2cccc(C(=O)O)c2)cs1 (stereo unspecified)	.	-10	.	.	-7
CCC(O)(CC)C(=O)N/N=C/c1cc(Br)cc(Br)c1O	3	-66*	-3	1	-26
COc1ccc(-c2noc(CCC(=O)NCCCN3CCC(Cc4ccccc4)CC3)n2)cc1	56*	?	-10	-54*	-2
Cc1noc(NS(=O)(=O)c2ccc(N/C=C\C(=O)c3cccc4ccccc34)cc2)c1C	43*	-3	-1	19	10
Cc1ccc(-n2cc(CN3CCN(c4ccccn4)CC3)c(-c3ccc(F)cc3)n2)cc1	3	-62*	0	3	-21
COC(=O)c1sc2cc([N+](=O)[O-])cc(SCC(C)C)c2c1N	91*	-3	9	-4	0
Cc1cc(C)n(-c2ccc(C(=O)N3CCN(S(=O)(=O)c4ccc(Cl)cc4)CC3)cc2)n1	11	9	.	-22	-2
COc1ccccc1N1CCN(S(=O)(=O)c2ccc(-c3cc(C(F)(F)F)on3)s2)CC1	1	.	-3	-12	-2
SMILES	D1 ag	D3 antag	D1 PAM	D1 antagonist	D3 ag
O=c1cc(-c2ccccc2Cl)oc2c(NS(=O)(=O)c3ccccc3OC(F)(F)F)ccc(O)c12	3	-6	2	-10	-21
C/C(=N\Nc1ncc(Cl)cc1Cl)c1ccccn1	3	-7	-2	-40*	2
Cc1cccc(Cl)c1NC(=S)NN	3	-15	4	-42*	-7
CCOC(=O)c1c(C)[nH]c(NC(=O)NNC(=O)c2ccc(OC)cc2)c1C	2	0	.	-1	2
COc1ccc(N2CCN(C(c3ccccc3F)c3sc4nc(-c5ccco5)nn4c3O)CC2)cc1 (stereo unspecified)	1	.	-2	.	-5
COc1ccccc1CNC(=O)CCc1c(C)c2cc3c(C)c(C)oc3cc2oc1=O	7	.	-1	-23	-40
OCC1(Cc2cccc(Cl)c2)CCCN(Cc2cnn(-c3ccccc3)c2)C1 (stereo unspecified)	4	-62*	-5	4	-18
CCCOC(=O)CSc1nc(N)c(C#N)c(-c2ccco2)c1C#N	.	-12	.	.	8
Cc1ccc(NC(=O)CSCc2cnn(-c3ccccc3)c2-n2cccc2)c(Cl)c1	0	.	1	20	70*
N/C(=N\OC(=O)CC1CCCCC1)c1cccnc1	1	-151*	-4	6	-1
Cc1nn(CCC(=O)NNC(=S)Nc2ccc(F)cc2)c(C)c1[N+](=O)[O-]	-3	-77*	-6	3	2
CCCCN(CC)CCNC(=O)c1cc2c(=O)n(C)c3ccccc3c2n1C	0	-73*	-4	10	-17
CN(C1CCCCC1)S(=O)(=O)CCNC(=O)c1ccccc1	0	-2	1	-67*	-6
COc1ccc(F)cc1S(=O)(=O)N1CCCN(S(=O)(=O)c2cc(F)ccc2OC)CC1	9	5	0	-30*	2
CC(C)(C)c1ccc(C(=O)NCCN2CCOCC2)cc1	.	1	.	.	-4
O=c1[nH]nc(SCc2ccccc2)n1C1CC2C=CC1C2 (stereo unspecified)	12	-10	-3	-32*	-2
Cc1onc(-c2ccccc2)c1C(=O)N1CCCC1	3	-1	-10	-37*	10
COc1ccc(-n2cc(C(=O)NCc3ccccc3Cl)c3ccccc3c2=O)cc1	2	.	4	7	-10
O=[N+]([O-])c1ccc(N2CCCCCC2)c([N+](=O)[O-])c1	2	-17	-12	-53*	-4
CNC(=O)c1c[nH]c2ccc(S(=O)(=O)Nc3cccc(SC)c3)cc2c1=O	3	-19	2	-86*	2
Cc1ccccc1NC(=O)NC1CCCc2ccccc21 (stereo unspecified)	4	8	-7	-28	-1
